PI5P4Ka inh – PI5P4K alpha (human) kinase inhibition; max response, %; P48426; PI5P4Kalpha enzyme, ADP-Glo luminescence, 60 min; hits give low values; 330,000 tested, 1.2% active; active means max response of -50% or lower; inconclusive means between -30% and -50%; inactive means -30% or higher; further: value at the top dose of about 77 µM
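ADP-Glo luminescence end-point after a 60 min room-temperature kinase reaction. PI5P4Kalpha and substrate in HEPES pH 7.4 buffer with EGTA, 0.1% CHAPS and 5% DMSO; ATP at 5 microM final.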
POLI inh – blocks human DNA polymerase iota activity | Q9UNA4 | Pol iota fluorescent replication assay, 10 min | Potency, µM (titrated, usually from 115 µM), hits mostly inhibitors | 390,000 tested, 1% active
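Fluorescent replication assay read twice, at 0 min and 10 min after adding 50 nM (final) substrate. Enzyme (10 nM) and compounds were first incubated 15 min at room temperature; enzyme-free buffer wells were negative controls.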
WRN inhibitor – inhibitors of human WRN helicase; Q14191; WRN helicase unwinding, fluorescent forked duplex, kinetic; Potency, µM (doses to about 114 µM), actives largely listed as inhibitors; 360,000 tested, 0.46% active; further: nearly all actives have a fitted effect of over 55% in size
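Enzyme (20 nM final) and test compound sit together 15 min at room temperature before substrate addition. Substrate is a single-forked duplex oligonucleotide (100 nM) labelled with fluorophore and quencher, with 2 mM ATP; helicase unwinding raises red fluorescence, read kinetically.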
Pol beta inh – inhibitors of human DNA polymerase beta. Pol beta primer extension/strand displacement, fluorescence kinetic. Potency, µM (doses to about 114 µM), most hits filed as inhibitors. 340,000 tested, 1.3% active
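Pol beta (10 nM) and compounds were preincubated 15 min at room temperature, then 50 nM substrate (final) started primer extension/strand displacement. Reads were taken at 0 and 10 min; concentration-response data were fitted to a four-parameter Hill equation.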
Pol eta inh – DNA polymerase eta (human) inhibition. recombinant Pol eta, fluorescent DNA replication assay. Potency, µM (titrated, usually from 114 µM), actives largely listed as inhibitors. 390,000 tested, 1.2% active. AID 588591. Q9Y253
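Fluorescent replication assay: 50 nM final substrate added after a 15 min room-temperature compound preincubation with 10 nM enzyme. Signal taken at 0 min and again at 10 min.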
POLK inh – inhibitors of human DNA polymerase kappa. purified Pol kappa, fluorescent DNA synthesis assay, 10 min. Potency, µM (doses to about 107 µM), most hits filed as inhibitors. 400,000 tested, 0.53% active
Target sequence (Q9UBT6 whole entry, looked up): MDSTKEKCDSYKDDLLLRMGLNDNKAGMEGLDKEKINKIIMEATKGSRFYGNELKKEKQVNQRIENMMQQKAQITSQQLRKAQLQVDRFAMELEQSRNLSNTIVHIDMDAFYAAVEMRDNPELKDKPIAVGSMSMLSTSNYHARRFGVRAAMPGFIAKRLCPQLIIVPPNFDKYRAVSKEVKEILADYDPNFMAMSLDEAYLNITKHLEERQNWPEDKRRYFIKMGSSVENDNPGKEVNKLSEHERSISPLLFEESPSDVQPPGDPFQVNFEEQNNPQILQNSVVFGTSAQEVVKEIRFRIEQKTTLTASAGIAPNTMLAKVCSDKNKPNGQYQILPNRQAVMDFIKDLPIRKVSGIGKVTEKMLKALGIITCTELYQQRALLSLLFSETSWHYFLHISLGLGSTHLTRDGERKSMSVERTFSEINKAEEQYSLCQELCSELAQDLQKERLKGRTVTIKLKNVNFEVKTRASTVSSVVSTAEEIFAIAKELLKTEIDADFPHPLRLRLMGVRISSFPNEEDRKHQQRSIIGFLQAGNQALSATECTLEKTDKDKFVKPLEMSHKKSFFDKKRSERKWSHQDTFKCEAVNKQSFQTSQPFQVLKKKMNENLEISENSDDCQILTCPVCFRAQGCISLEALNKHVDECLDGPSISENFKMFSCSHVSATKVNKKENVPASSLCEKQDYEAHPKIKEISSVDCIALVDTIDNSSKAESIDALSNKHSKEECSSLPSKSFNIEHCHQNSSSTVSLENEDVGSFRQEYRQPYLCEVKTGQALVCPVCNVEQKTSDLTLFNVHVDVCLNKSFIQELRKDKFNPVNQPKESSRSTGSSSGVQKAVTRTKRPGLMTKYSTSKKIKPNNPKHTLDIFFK
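Here, compound and 10 nM enzyme are combined for 15 min at room temperature; adding 50 nM substrate (final) starts DNA synthesis, tracked by fluorescence at 0 and 10 min against buffer-only wells.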
Hits are given with their value; 0 = inactive; ? = inconclusive; - = not tested or not shown; [ ] = dose if it differs, or a comment. This is a sample that favours compounds with a hit; in the whole collection about 2.8% have one here. Unless noted, the call rests on the fitted dose curve; in most records, active means well fitted curve in the direction sought with a large enough effect; inconclusive means small, poorly fitted or top-dose-only effect, or another doubt; inactive means no such curve, though single readings can be large; an effect the other way counts as inactive or inconclusive.

SMILES	PI5P4Ka inh	POLI inh	WRN inhibitor	Pol beta inh	Pol eta inh	POLK inh
Cc1nn2c(=O)cc(COC(=O)c3cccc(NC(=O)CCc4ccccc4)c3)nc2s1	-	?	-	0	0	0
COc1cccc2sc(Nc3nc(-c4cc5ccccc5oc4=O)cs3)nc12	?	?	?	35µM	?	?
COc1ccccc1NC(=O)Nc1ccnn1C1CCN(C(=O)c2cscn2)CC1	0	32µM	0	0	0	40µM
c1ccc2c(NCCc3c[nH]c4ccccc34)c3ccccc3nc2c1	0	?	25µM	13µM	?	0
Cc1nc(CSc2ccc(Cl)cc2)cc(N2CCOCC2)n1	0	0	0	0	0	0
CN(C)c1ccc(/C=C2\C=Cc3ccccc32)cc1[N+](=O)[O-]	-	0	-	-	-	0
O=C(O)Cc1ccccc1C(=O)O	-	0	0	0	0	0
O=C(COCc1cc(-c2ccc3c(c2)OCO3)on1)Nc1cccc(O)c1	-	0	-	0	0	0
Cc1cccc(OCCCCn2nnc3sc4c(c3c2=O)CCC(C)C4)c1 (stereo not given)	-	?	-	14µM	-	0
N=C1C(c2nc3ccccc3[nH]2)=C(O)CN1c1ccc(CC(=O)O)cc1	-	?	0	0	79.4µM	0
Oc1c(CN2CCCCC2)cc(COCc2ccccc2)c2cccnc12	0	0	0	0	0	0
COc1ccc(N2C(=O)C(Cl)=C(Oc3cccc(OC)c3)C2=O)cc1	-87	?	?	0	0	0
COc1ccc(Br)cc1CNC(=O)c1ccc2c(c1)nc1n2CCCCC1	-	0	-	0	0	0
Cc1nnc2c3ccccc3nc(N3CCN(c4ccccc4)CC3)n12	-	0	-	0	0	0
O=C(CSc1ccc2nnc(-c3cccc(F)c3)n2n1)NCc1ccco1	-	?	0	79µM	0	0
NC(=O)c1cc[n+](CC2=C(C(=O)O)N3C(=O)[C@@H](NC(=O)[C@H](c4ccccc4)S(=O)(=O)[O-])[C@@H]3SC2)cc1	-	-	-	-	-	4.2µM
COc1ccc(NC(=O)/C(C#N)=C\c2ccc(Br)o2)cc1	-83	10µM	?	?	?	79µM
Cc1cc(C(=O)N/N=C/c2ccc(O)c(O)c2O)c(C)n1-c1ccccc1	-62	0	0	?	0	0
Cc1ccc(-c2cc(-c3ccccc3Cl)c(C#N)c(N)n2)o1	?	?	0	0	0	0
Cc1ccc(S(=O)(=O)c2nnn3c2nc(NC2CCCCC2)c2sccc23)cc1C	-	0	-	0	-	0
COc1cc(Nc2c3ccccc3nc3ccccc23)cc(OC)c1OC	0	?	0	14µM	0	0
Cc1cc2c(c(=O)n1-c1ccccc1)C1O[C@](c3ccsc3)(Cc3cc(C#N)ccc31)O2	-	-	-	8.9µM	-	-
Cc1ccc(NC(=O)CN2C(=O)c3ccccc3Sc3ccc(C(=O)N4CCCC4)cc32)cc1	-	71µM	-	?	?	0
CCc1ccc(N2CC(C(=O)OCc3csc(CC(=O)Nc4ccccc4C)n3)CC2=O)cc1 (stereo not given)	0	0	0	-	0	0
CC(Oc1ccccc1)C(=O)N=Nc1c(O)[nH]c2ccc([N+](=O)[O-])cc12 (stereo not given)	0	79µM	0	0	35µM	0
SMILES	PI5P4Ka inh	POLI inh	WRN inhibitor	Pol beta inh	Pol eta inh	POLK inh
COC(=O)c1ccc(N2NC(=O)/C(=C/c3ccc(OC)c(OC)c3)C2=O)cc1	0	?	0[11.6 µM]	0	0	0
Cc1ccccc1OCc1nnc(SCC(=O)O)n1-c1cccc(Cl)c1	-52.8	0	0	0	0	0
CCOC(=O)c1c(NC(=O)C(C)Sc2cn(CCNC(=O)c3ccccc3OC)c3ccccc23)sc2c1CCC2 (stereo not given)	-	0	-	0	0	0
O=C(NCCO)c1cc2cc(Cl)cc(Cl)c2oc1=O	?	0	0	0	0	0
CCOc1ccc(NC(=O)CSc2ncc3c(n2)-c2ccccc2N(Cc2ccccc2C)S3(=O)=O)cc1	-	0	-	0	0	0
CCOc1cccc(-c2c(C(=O)N/N=C/c3cccs3)nnn2-c2nonc2N)c1	?	79µM	0	?	0	?
CCCCOc1ccc(-c2c(C(=O)Nc3ccccc3)c(C)[nH]c(=S)c2C#N)cc1	-53	0	0	0	0	0
O=C(CSc1nc2ccccc2nc1Cc1ccccc1)N1CCCc2ccccc21	-	0	-	0	0	0
CN1CCN(C(c2ccc(F)cc2)c2ccc3cccnc3c2O)CC1 (stereo not given)	0	0	0	-	0	0
Cc1ccccc1NC(=O)Cn1nc(-c2ccc(F)cc2)c2cnc3ccccc3c21	-	0	-	0	0	0
Cc1nn2c(=O)cc(COC(=O)c3ccc(NC(=O)CCc4ccccc4)cc3)nc2s1	-	0	-	79.4µM	0	0
O=C(Nc1cc(Cl)cc(Cl)c1)c1coc(=O)c(Br)c1	0	28µM	?	28µM	?	79µM
O=C1c2cccc3cc([N+](=O)[O-])cc(c23)C(=O)N1/N=C/c1ccc(O)cc1O	?	?	?	39.8µM	50.1µM	?
CC(=O)Nc1c(C)nn(-c2ccccc2)c1N1CCC(C(=O)NCc2cccc(F)c2)CC1	-	0	-	0	0	0
Cc1ccc(S(=O)(=O)NNc2ccccc2)c(C)c1	?	0	50.1µM	?	0	0
COc1ccc(CN2C(=O)c3ccc(C(=O)O)cc3C2=O)cc1	-63	0	0	0	0	0
O=C(Nc1ccc(-c2ccccc2)cc1)c1ccccc1	0	0	0	0	0	0
Cc1ccc(S(=O)(=O)Nc2cc(C)c(O)cc2C)cc1	0	0	0	0	0	0
Cc1cc(=O)oc2cc(OCC(=O)c3ccccc3)ccc12	0	0	0	0	0	0
CC1=CC(C)(C)NC(=S)N1c1ccccc1C	0	0	0	0	0	0
CCN(C(=O)c1ccc(Br)o1)C1CCS(=O)(=O)C1 (stereo not given)	0	0	0	-	0	0
COC(=O)c1ccc(C(=O)Nc2ccc3nc(-c4cccnc4)[nH]c3c2)cc1	0	0	0	0	0	0
O=C(COC(=O)c1ccccc1SCC(=O)NC1CCS(=O)(=O)C1)NC1CCS(=O)(=O)C1 (stereo not given)	0	0	0	0	0	0
CC(=O)OC1CC[C@@]2(C)C(=CC[C@H]3[C@@H]4CC[C@H](C(C)=O)[C@@]4(C)CC[C@@H]32)C1 (stereo not given in full)	-	-	-	-	-	0
O=C(O)c1cnn2c1C(=O)N(Cc1cccs1)CC2	0	0	0	20µM	31.6µM	0
Cc1ccc(NC(=O)CS(=O)CC(=O)Nc2ccc3c(c2)OCO3)cc1Cl (stereo not given)	0	?	0	50µM	?	0
CCOc1ccc(CCNC(=O)CSc2nc3ccccc3nc2Cc2ccc(C)cc2)cc1OCC	-	0	-	0	0	0
CC(NC(=O)Cn1ncc(Cl)c(Cl)c1=O)C12CC3CC(CC(C3)C1)C2 (stereo not given)	-64	?	0	?	?	0

Bioassay records deposited in PubChem by National Center for Advancing Translational Sciences (NCATS).
